In the supplement of paper PMC8540655:
A number with no mark means an inactive call.

What follows are compounds tested on Aedes aegypti larvae (assay: larval motility relative to same well at 0 h (fraction); higher = more motile (less active compound), active = 0.4 or less). Details: 10 µM; 2 h.
Experimental: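 MMV Pandemic Response Box compounds were tested at 10 µM (1% v/v DMSO) on Aedes aegypti larvae (18-24 h after hatching, about 10 per well, 96-well plates). Motility was quantified with INVAPP (200-frame movies) at 0, 2 and 24 h. Each well's motility was divided by its own 0 h score, and the median of 3 independent screens is reported.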
CCOC(=O)/C=C/[C@H](C[C@@H]1CCNC1=O)NC(=O)[C@H](CC)n1cccc(NC(=O)c2cc(C)on2)c1=O showed a larval motility of 1.27.
Compound COc1ccc2c(c1OC)C(=O)OC2C1c2c(cc3c(c2OC)OCO3)CCN1C (stereo not given) has a larval motility of 0.987.
C[C@H](c1cccc2ccccc12)N(C)Cc1ccccc1 was tested, and the larval motility was 1.02.
Cc1onc(-c2ccccc2)c1-c1ccc(S(N)(=O)=O)cc1 was tested, and the larval motility was 0.513.
O=C(Nc1ccccc1)N(Cc1cc(Br)ccc1O)c1ccc(F)cc1 gave a larval motility of 0.646.
For CC(=O)NC[C@H]1CN(c2ccc(N3CCSCC3)c(F)c2)C(=O)O1, the larval motility was 0.531.
Compound O=C(Nc1ccc(F)cc1)c1nn(-c2ccccc2)c(=O)cc1Cl has a larval motility of 1.14.
Compound CCOC(=O)Nc1cc(NC(C)CC(C)CN(CC)CC)c2nc(-c3ccccc3)c(-c3ccccc3)nc2n1 (stereo not given) has a larval motility of 0.848.
Nc1nc(N)c2c(Sc3ccccc3)cccc2n1 was tested, and the larval motility was 1.24.
Fc1ccc2c(/C=C/c3cccnc3)c[nH]c2c1 was tested, and the larval motility was 1.04.
COc1cc(Cc2cnc(N)nc2N)cc(OC)c1OC was tested, and the larval motility was 0.864.
O=C(NC(=O)N1CCCc2ccccc21)c1ccc(Cl)cc1Cl was tested, and the larval motility was 0.529.
CC(=O)O[C@H]1C[C@@]2(C)[C@@H](C[C@@H](O)[C@H]3[C@@]4(C)CC[C@@H](O)[C@@H](C)[C@@H]4CC[C@@]32C)/C1=C(\CCC=C(C)C)C(=O)O was tested, and the larval motility was 0.95.
In the case of N[C@@H]1CN(c2c(F)cc3c(=O)c(C(=O)O)cn([C@@H]4C[C@@H]4F)c3c2Cl)CC12CC2, the larval motility is reported as 0.745.
In the case of CC(=O)N[C@H](C)C(=O)N[C@H](Cc1ccccc1)C(=O)O, the larval motility is reported as 0.496.
For COc1c(NC(=O)[C@H]2CC[C@@H](COc3ccc([N+](=O)[O-])cc3)CC2)c(F)cc2c(=O)c(C(=O)O)cn(C3CC3)c12, the larval motility was 1.02.
In the case of NCCCc1ccccc1C(=O)Nc1ncc([N+](=O)O)s1, the larval motility is reported as 0.869.
With CCC(C)NCC(O)Cn1c2ccc(Cl)cc2c2cc(Cl)ccc21 (stereo not given) the larval motility was 0.799.
In the case of CCOC(=O)/C=C/[C@H](C[C@@H]1CCNC1=O)NC(=O)[C@@H](CC(=O)[C@@H](NC(=O)c1cc(C)on1)C(C)C)Cc1ccc(F)cc1, the larval motility is reported as 1.26.
In the case of OC(Cn1cncn1)(Cn1cncn1)c1ccc(F)cc1F, the larval motility is reported as 1.05.

Same assay, conditions: 10 µM; 24 h
CCOC(=O)/C=C/[C@H](C[C@@H]1CCNC1=O)NC(=O)[C@H](CC)n1cccc(NC(=O)c2cc(C)on2)c1=O was tested, and the larval motility was 0.871.
COc1ccc2c(c1OC)C(=O)OC2C1c2c(cc3c(c2OC)OCO3)CCN1C (stereo not given) gave a larval motility of 0.828.
C[C@H](c1cccc2ccccc12)N(C)Cc1ccccc1 gave a larval motility of 1.26.
For Cc1onc(-c2ccccc2)c1-c1ccc(S(N)(=O)=O)cc1, the larval motility was 0.435.
For O=C(Nc1ccccc1)N(Cc1cc(Br)ccc1O)c1ccc(F)cc1, the larval motility was 1.02.
For CC(=O)NC[C@H]1CN(c2ccc(N3CCSCC3)c(F)c2)C(=O)O1, the larval motility was 1.07.
In the case of O=C(Nc1ccc(F)cc1)c1nn(-c2ccccc2)c(=O)cc1Cl, the larval motility is reported as 0.91.
Work on CCOC(=O)Nc1cc(NC(C)CC(C)CN(CC)CC)c2nc(-c3ccccc3)c(-c3ccccc3)nc2n1 (stereo not given) yielded a larval motility of 1.04.
For Nc1nc(N)c2c(Sc3ccccc3)cccc2n1, the larval motility was 0.982.
Fc1ccc2c(/C=C/c3cccnc3)c[nH]c2c1 showed a larval motility of 0.678.
COc1cc(Cc2cnc(N)nc2N)cc(OC)c1OC gave a larval motility of 0.829.
Work on O=C(NC(=O)N1CCCc2ccccc21)c1ccc(Cl)cc1Cl yielded a larval motility of 0.89.
In the case of CC(=O)O[C@H]1C[C@@]2(C)[C@@H](C[C@@H](O)[C@H]3[C@@]4(C)CC[C@@H](O)[C@@H](C)[C@@H]4CC[C@@]32C)/C1=C(\CCC=C(C)C)C(=O)O, the larval motility is reported as 0.825.
Work on N[C@@H]1CN(c2c(F)cc3c(=O)c(C(=O)O)cn([C@@H]4C[C@@H]4F)c3c2Cl)CC12CC2 yielded a larval motility of 1.11.
Compound CC(=O)N[C@H](C)C(=O)N[C@H](Cc1ccccc1)C(=O)O has a larval motility of 0.597.
COc1c(NC(=O)[C@H]2CC[C@@H](COc3ccc([N+](=O)[O-])cc3)CC2)c(F)cc2c(=O)c(C(=O)O)cn(C3CC3)c12 gave a larval motility of 0.873.
Compound NCCCc1ccccc1C(=O)Nc1ncc([N+](=O)O)s1 has a larval motility of 0.646.
CCC(C)NCC(O)Cn1c2ccc(Cl)cc2c2cc(Cl)ccc21 (stereo not given) gave a larval motility of 1.
Compound CCOC(=O)/C=C/[C@H](C[C@@H]1CCNC1=O)NC(=O)[C@@H](CC(=O)[C@@H](NC(=O)c1cc(C)on1)C(C)C)Cc1ccc(F)cc1 has a larval motility of 1.09.
Work on OC(Cn1cncn1)(Cn1cncn1)c1ccc(F)cc1F yielded a larval motility of 0.875.
